Some test systems named below: NCI-H23 lung; NCI-H226 lung; NCI-H322M lung; HOP-62 NSCLC; NCI-H460 lung; HOP-92 NSCLC; NCI-H522 lung; A549/ATCC NSCLC; 786-0 renal; COLO 205 colon; DU-145 prostate; MALME-3M melanoma; MDA-MB-231 breast; RXF 393 renal; SF-268 CNS; SF-295 CNS; SF-539 CNS; UACC-257 melanoma; M14 melanoma; K-562 leukemia.
Holding throughout (experiment): NCI-60 one-dose screen, 48 h (100 = growth as untreated, 0 = no growth, -100 = all killed)
Holding throughout (settings): 10 µM unless noted

About 83,000 compounds went through this panel and 20% of them were active in at least one assay; those are over-represented in the sample as a whole.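 A percent growth of 40 corresponds to 60% growth inhibition; 0 means no net growth; -100 means all cells died. Active threshold: below 10.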 A number with no mark means an inactive call. Active and inactive are the calls of the source.

On to `CC(=O)O[C@@H]1[C@@H](OC(C)=O)[C@H](OC(C)=O)CO[C@H]1Nc1cccc2ccccc12`, for which the growth with NCI-H23 lung was 94.8%; in the experiment with NCI-H226 lung it was 97.2%; in the experiment on NCI-H322M lung it was 94.4%; in the experiment with HOP-62 NSCLC, 94.1%; in the experiment with NCI-H460 lung it was 98%; in the experiment with HOP-92 NSCLC, 104%. The growth in the experiment with NCI-H522 lung was 68.3%; with A549/ATCC NSCLC, 102%; with 786-0 renal, 107%; in the experiment on COLO 205 colon it was 99.7%; with DU-145 prostate, 100%; in the experiment on MALME-3M melanoma, 86.9%. Moreover, the growth with MDA-MB-231 breast was 89%; in the experiment with RXF 393 renal, 105%; with SF-268 CNS, 83.1%; in the experiment on SF-295 CNS, 94.5%; in the experiment with SF-539 CNS it was 90.2%; with UACC-257 melanoma, 103%. Further, the growth in the experiment on M14 melanoma is 99.6%.

Take `Cc1cc(NCCN(C(C)C)C(C)C)nc(/N=C(\N)Nc2ccc(Cl)c(C(F)(F)F)c2)n1`: the growth was -67.1% (active) with NCI-H23 lung; -32.1% (active) in the experiment with NCI-H226 lung; -51.9% (active) with NCI-H322M lung; -95.4% (active) with HOP-62 NSCLC; -84.7% (active) with NCI-H460 lung; -93.5% (active) in the experiment with HOP-92 NSCLC. The growth with NCI-H522 lung is -81.1% (active); in the experiment on A549/ATCC NSCLC it was -89.5% (active); in the experiment on 786-0 renal, -99.7% (active); in the experiment with COLO 205 colon, -71.3% (active); in the experiment with DU-145 prostate, -29.5% (active); with K-562 leukemia, -100% (active). Further, the growth in the experiment on MALME-3M melanoma was -74.5% (active); in the experiment with MDA-MB-231 breast it was -65.1% (active); with SF-268 CNS, -85% (active); in the experiment on SF-295 CNS it was -77.8% (active); with SF-539 CNS it was -97.8% (active); in the experiment with UACC-257 melanoma it was -95.3% (active). In addition, in the experiment with M14 melanoma, the growth is -89.8% (active).

Consider `CC(C)(C)C(=O)/C=c1/[nH]c(=O)/c(=C/c2ccccc2O)s1`, for which the growth is 73.1% with NCI-H23 lung; 76.4% in the experiment on NCI-H226 lung; 71.7% in the experiment on NCI-H322M lung; 46% in the experiment with HOP-62 NSCLC; 23.8% in the experiment with NCI-H460 lung; 80.4% in the experiment on HOP-92 NSCLC. For the same compound, the growth with NCI-H522 lung was 26.8%; in the experiment on A549/ATCC NSCLC it was 44.2%; in the experiment with 786-0 renal it was 87.3%; in the experiment on COLO 205 colon it was 89.1%; with DU-145 prostate it was 78.6%; in the experiment with MALME-3M melanoma, 66.4%. Further, the growth with MDA-MB-231 breast was 58.1%; with RXF 393 renal it was 62.7%; in the experiment on SF-268 CNS, 61%; in the experiment on SF-295 CNS it was 60.6%; in the experiment on SF-539 CNS, 60.1%; with UACC-257 melanoma, 82.1%. In addition, the growth with M14 melanoma was 30.4%.

As to `O=C(Cn1c2ccccc2c2ccncc21)N/N=C\c1ccc2ccccc2c1`, the growth is 55% with NCI-H23 lung; 31.9% in the experiment with NCI-H226 lung; 39.1% in the experiment with NCI-H322M lung; 19.8% in the experiment with HOP-62 NSCLC; 5.42% (active) in the experiment on NCI-H460 lung; -7.39% (active) in the experiment on HOP-92 NSCLC. For the same compound, the growth is 38% in the experiment on NCI-H522 lung; -10.1% (active) with A549/ATCC NSCLC; -3.98% (active) in the experiment with 786-0 renal; 31.6% in the experiment on COLO 205 colon; 9.11% (active) in the experiment on DU-145 prostate; 3.45% (active) in the experiment with MALME-3M melanoma. The growth was 5.36% (active) in the experiment with MDA-MB-231 breast; 1.74% (active) in the experiment on RXF 393 renal; 41.6% in the experiment on SF-268 CNS; 28.7% in the experiment on SF-295 CNS; 27.6% with SF-539 CNS; 59.7% with UACC-257 melanoma. In the experiment with M14 melanoma, the growth was 30.9%.

Consider `CN(C)C(=O)Nc1nc2cc(Cl)c(Cl)cc2[nH]1`, for which the growth with NCI-H23 lung is 11.4%; in the experiment with NCI-H226 lung it was 30.4%; in the experiment with NCI-H322M lung it was 39.9%; in the experiment with HOP-62 NSCLC, -38.6% (active); in the experiment with NCI-H460 lung, 2.78% (active); in the experiment with HOP-92 NSCLC, 75.3%. Also, the growth in the experiment with NCI-H522 lung was -58.1% (active); in the experiment on A549/ATCC NSCLC it was 3.32% (active); with 786-0 renal it was -66.2% (active); in the experiment on COLO 205 colon, -12.9% (active); in the experiment on DU-145 prostate, 4.55% (active); with K-562 leukemia it was -10% (active). For the same compound, the growth in the experiment on MALME-3M melanoma is 47.4%; in the experiment on MDA-MB-231 breast it was 46.1%; in the experiment on SF-268 CNS, 36.5%; in the experiment with SF-295 CNS it was 9.99% (active); in the experiment with SF-539 CNS, -24.7% (active); with UACC-257 melanoma it was 17%. Also, in the experiment on M14 melanoma, the growth is -66.9% (active).

For the compound `COc1ccccc1S(=O)(=O)Nc1ccc2c3c(cc(-c4ccoc4)nc13)C(=O)N2C`, the growth was 81.2% with NCI-H23 lung; 82.7% with NCI-H226 lung; 76.2% in the experiment with NCI-H322M lung; 52.6% in the experiment on HOP-62 NSCLC; 70.9% in the experiment with NCI-H460 lung; 45.3% in the experiment on HOP-92 NSCLC. Besides, the growth with NCI-H522 lung was 46.3%; with A549/ATCC NSCLC, 66.2%; in the experiment with 786-0 renal, 53.6%; in the experiment on COLO 205 colon, 44.7%; in the experiment on DU-145 prostate, 86.5%; with MALME-3M melanoma, 71.3%. For the same compound, the growth is 62.8% with MDA-MB-231 breast; 85.3% in the experiment with RXF 393 renal; 84.1% in the experiment with SF-268 CNS; 56.9% in the experiment on SF-295 CNS; 63.2% with SF-539 CNS; 58.7% in the experiment with UACC-257 melanoma. Further, the growth in the experiment on M14 melanoma is 53.1%.

Take `CCOc1ccc(Cc2nccc3cc(OCC)c(OCC)cc23)cc1OCC`: the growth in the experiment with NCI-H23 lung is 34%; with NCI-H226 lung, 73.3%; in the experiment with NCI-H322M lung, 66.8%; with HOP-62 NSCLC, 67.7%; in the experiment with NCI-H460 lung, 48%; with HOP-92 NSCLC it was 52%. For the same compound, the growth was 56.4% with NCI-H522 lung; 64.6% in the experiment with A549/ATCC NSCLC; 64.8% with 786-0 renal; 76.2% in the experiment on COLO 205 colon; 77.2% in the experiment on DU-145 prostate; 14.3% in the experiment with K-562 leukemia. Moreover, the growth was 80.2% in the experiment on MALME-3M melanoma; 53.2% in the experiment with MDA-MB-231 breast; 78% in the experiment on SF-268 CNS; 28% with SF-295 CNS; 65.9% in the experiment on SF-539 CNS; 69% in the experiment with UACC-257 melanoma. Also, the growth with M14 melanoma was 70.8%.

Values taken from PubChem BioAssay (NCI).
